Bioassay records (PubChem)
Methyltransferases: Primary Screen for Target Class Profiling of Small Molecule Inhibitors of Methyltransferases | purified enzyme, MTase-Glo SAH luminescence; hits give low values | calls only at 40 µM | 25,000 tested, 3.9% active | AID 1745853, 2022; call rule not given here
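Each enzyme was assayed with SAM and its substrate. SAH formation detected by MTase-Glo luminescence; single-point 40 uM screen[…].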
The depositor's hits bear a star; i = inactive; + = active, no number. The entries come from a sample that favours hits as a whole. On the % scale 0 is the no-effect control and ±100 the full control effect.

SMILES | Methyltransferases
Cn1nccc1CN1CCCC2(COc3ccccc3C(=O)N2)C1 (configuration not stated) | i
Cc1ccc(NC(=O)Cn2nc3n(C4CC4)c(=O)c4ccc(C(=O)NC(C)C)cc4n3c2=O)c(C)c1 | i
CCC[C@@H]1CN(C(=O)CCn2cc(Cl)cn2)C[C@H]1C(=O)O | i
CCCn1c(=O)c2cc(F)ccc2n2c(SCC(=O)Nc3ccccc3F)nnc12 | i
CC(=O)c1ccc(O[C@@H]2O[C@H](CO[C@@H]3OC[C@@H](O)[C@H](O)[C@H]3O)[C@@H](O)[C@H](O)[C@H]2O)cc1 | i
CCCN1C(=O)c2c(C(=O)Nc3ccccc3Cl)ncn2CC1(C)C(=O)NCc1ccc(OC)cc1 (configuration not stated) | i
O=C(OC[C@H]1O[C@H](O[C@]2(CO)O[C@H](CO)[C@@H](O)[C@@H]2O)[C@H](O)[C@@H](O)[C@@H]1O)c1ccc(O)cc1 | i
CC1(C)CCC2=C(O1)c1ccccc1C(=O)C2=O | +
CCOC(=O)C1CCN(C(=O)c2cn3ccnc(-c4ccc(C)cc4)c3n2)CC1 | i
COc1cccc(C2c3cccn3-c3sc4c(c3CN2C(=O)Nc2ccccc2OC)CCCC4)c1 (configuration not stated) | i
C=C1C(=O)O[C@@H]2CC(C)=C([C@@H](C)CCCO)[C@@H](OC(=O)C(C)C)[C@H]12 | +
CCCn1c(=O)c2ccccc2n2c(SCc3cccc(Cl)c3)nnc12 | i
COc1ccc(CN2C(=O)c3ccc(-c4ccccc4)n3CC2(C)C(=O)NC2CCC(C)CC2)cc1 (configuration not stated) | i
CC[n+]1c(/C=C/C=C2/N(C)c3ccccc3C2(C)C)sc2ccccc21 | +
CC1CCN(S(=O)(=O)c2ccc3c(ccn3CC(=O)NCc3cccc(Cl)c3)c2)CC1 | i
Nc1nc2c(nc(Sc3ccc(Cl)cc3)n2[C@@H]2O[C@@H]3COP(=O)(O)O[C@H]3[C@H]2O)c(=O)[nH]1 | i
Cc1ccc(C)c(N2CCN(C(=O)CCc3nnc4n(Cc5ccccc5)c(=O)c5ccccc5n34)CC2)c1 | i
CC1(C(=O)NC2CCCCC2)Cn2c(c(-n3cccc3)c3ccccc32)C(=O)N1Cc1cccs1 (configuration not stated) | i
CC(=O)O[C@@H]1[C@@H](OC(C)=O)[C@H](C)O[C@@H](O[C@H]2[C@@H]3C=CO[C@@H](O[C@@H]4O[C@H](CO)[C@@H](O)[C@H](O)[C@H]4O)[C@@H]3[C@@]3(CO)O[C@@H]23)[C@@H]1OC(=O)/C=C/c1ccccc1 | i
CCCn1c(=O)c2ccc(C(=O)NCC(C)C)cc2n2c(=O)n(CC(=O)c3ccc(Cl)cc3)nc12 | i
Cc1ccc(CNC(=O)N2CCC(c3nc(CCOCC4CCOCC4)no3)C2)cc1 (configuration not stated) | i
CC1=C2C[C@@]3(C)C(CCC[C@@H]3C)C(O)C2OC1=O (some centres not stated) | i
Cc1cccc(NC(=O)Cn2c(=O)oc3cc(S(=O)(=O)N4CC(C)CC(C)C4)ccc32)c1C (configuration not stated) | i
COc1ccccc1OCCNCC(O)CCOc1cccc2[nH]c3ccccc3c12 (configuration not stated) | +
O=C(NCc1ccccc1)c1ccc2c(=O)n(-c3cccc(C(F)(F)F)c3)c(=S)[nH]c2c1 | i
SMILES | Methyltransferases
COCCNC(=O)c1cc(N2CCOCC2)cc2c1OCCN2C | i
NCCOc1cc(C(=O)Nc2cc(OCCN)c3ccccc3n2)nc(C(=O)Nc2cc(OCCN)c3ccccc3n2)c1 | +
CCN1CCC2(CCC1=O)CN(Cc1nc(C(=O)NC)no1)CCN2C (configuration not stated) | i
O=C(Cn1nc2n(Cc3ccc(F)cc3)c(=O)c3ccccc3n2c1=O)Nc1cccc(F)c1 | i
CN1C(=O)c2cc(C(=O)NCCN3CCCC3)nn2CC1(C)C(=O)NC1CCCCCC1 (configuration not stated) | i
CC1(C)OC(=O)C(OCC2CC2)=C1c1ccc(S(C)(=O)=O)cc1 | i
CCOC(=O)[C@@H](N)Cc1ccc(-c2cc(O[C@H](c3ccc(Cl)cc3-n3ccc(C)n3)C(F)(F)F)nc(N)n2)cc1 | +
Cc1cc(C)cc(N2C(=O)c3cc(-c4ccccc4)nn3CC2(C)C(=O)NCc2ccccc2)c1 (configuration not stated) | i
Cc1cccc(N2C(=O)c3cc4sccc4n3CC2(C)C(=O)NC2CCCCCC2)c1C (configuration not stated) | i
Cc1noc(C)c1-c1cnc(Nc2ccc(F)c(Cl)c2)c2c1CCO2 | i
CNCCCN1c2ccccc2CCc2ccccc21 | i
CC(C)OCCCN1C(=O)c2cc(-c3ccc(C(C)C)cc3)nn2CC1(C)C(=O)NC1CCCCC1 (configuration not stated) | i
O=C(C1CCCN1[S+](=O)([O-])c1cccs1)N1CCC(N2CCOCC2=O)CC1 (configuration not stated) | i
CC1CCCC(NC(=O)C2(C)Cn3c(nc4ccccc43)C(=O)N2Cc2ccc(F)cc2)C1C (configuration not stated) | i
CN(C)CCOC(C)(c1ccccc1)c1ccc(Cl)cc1 (configuration not stated) | +
Cc1nc(N2CCC(NC(=O)C3CCCCC3)CC2)cc(C(F)(F)F)n1 | i
COc1ccc(CCN2C(=O)c3ccc(-c4ccco4)n3CC2(C)C(=O)NCCC(C)C)cc1OC (configuration not stated) | i
CCc1ccc(N2C(=O)c3cc(-c4ccco4)nn3CC2(C)C(=O)NC2CCCCCC2)cc1 (configuration not stated) | i
CC1=C2C3OC(=O)C(C)C3(O)CCC2(C)CCC1=O (configuration not stated) | i
COc1ccc(OC)c(NC(=O)c2sc(=S)n3c2[nH]c(=O)c2ccc(Cl)cc23)c1 | +
CC1=CCC2C(C)(C)CCCC2(C)C1CC12OC1C(O)C(CO)=CC2O (configuration not stated) | i
Cc1cc(N(C)C)ccc1-c1nc2ccc(-c3nc4ccc(N5CCN(C)CC5)cc4[nH]3)cc2[nH]1 | +
COc1ccc(-c2nnc3n(Cc4ccc(C)cc4)c(=O)c4ccccc4n23)c(OC)c1 | i
Cn1cccc1CN1CC(Oc2ccc(F)cc2F)C1 | i
